The entries come from a sample that favours hits as a whole.
KDM5B inh = blocks human KDM5B histone demethylase activity | KDM5B demethylase, FDH-coupled NADH fluorescence (FDH is formaldehyde dehydrogenase) | Potency, µM (top dose mostly 57.7 µM), usual class: inhibitors | 220,000 tested, 2.6% active | AID 1347165; active = well fitted inhibition curve with a large enough effect; also: 0% is about no effect; nearly all actives have a fitted effect of over 70% in size
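Here, H3K4me3 peptide (12.5 µM in substrate mix) is demethylated by KDM5BΔAP, 200 nM final, after 10 min compound exposure. Formaldehyde product is coupled through FDH (0.25 U/mL in mix) to NADH fluorescence; 30-min ΔRFU feeds dose-response curves.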
* marks the source's active call; other numbers are inactive results; i = inactive; ! = a repeat was not active. Potency is read from the fitted curve at half-maximal effect.

SMILES	KDM5B inh
CC(NS(=O)(=O)c1cc(F)cc(F)c1)C(=O)N1CCCC1 (stereo unspecified)	i
CN1CCCC2(C1)CN(C)c1ccc(C(=O)NCC3CCCCC3)cc12 (stereo unspecified)	35.5µM*
CN1CC2(CCN(C(=O)c3cccnc3)CC2)CC1C(=O)N1CCOCC1 (stereo unspecified)	i
O=C(CCCc1c[nH]c2ccccc12)N1CCc2nc3cc[nH]n3c(=O)c2C1	i
O=C(Nc1ccc(F)cc1)c1ccnc2[nH]ccc12	i
CC(C)NC(=O)C[C@@H]1c2nc(NC(=O)c3ccc(F)cc3)sc2C[C@@H]2[C@](C)(CO)[C@H](O)CC[C@]21C	i
CNC(=O)c1nn(CN2CCN(Cc3ccc(OC)cc3)CC2)c(=O)c2ccccc12	i
C=CC[N+](C)(C)Cc1cccc2ccccc12	i
COCc1c(C(=O)N[C@@H]2CN(c3ncccn3)C[C@H]2CN(C)C)noc1C	28.2µM*
CCOc1ccccc1NC(=O)C(=O)c1c[nH]c2c(CC)cccc12	i
Cc1ccc(-c2cc(=O)c3cc(Br)ccc3o2)cc1	i
NC(=O)[C@@H]1CN(C(=O)CCc2ccccc2)C[C@H]1COc1ccccc1	i
O=C(O)c1cccc(C2CCCN(C(=O)c3ccc4c(c3)ncn4CCO)C2)c1 (stereo unspecified)	i
Cc1ccccc1CN1CCC(CNC(=O)c2cccc3c2SCCC3=O)CC1	i
CCc1ccc([S+](=O)([O-])c2nnn3c2nc(NCc2ccncc2)c2ccccc23)cc1	50.1µM*
COc1cc(Cl)c(NC(=O)c2ccc3c(=O)n4c(nc3c2)CCCCCC4)cc1OC	i
CC(C)(CC(=O)O)CC(=O)N[C@H]1C[C@H]2C(=O)Nc3ccc(/C=C/c4ccccc4)cc3C(=O)N2C1	28.2µM*
O=C1CN(C(=O)[C@H]2CN(Cc3ccccc3)C[C@H]2C(=O)O)CCN1	i
CCOc1ccc(CNC2CC2)cc1	i
CSc1nc(=O)c2c(n1C)NC(=O)CC2c1ccc2c(c1)OCO2 (stereo unspecified)	i
COc1ccc(-c2nn(C)c(=O)c3ccccc23)cc1NC(=O)COc1cccc(C)c1	i
CN(C)c1ncc2c(n1)C(C)(C(=O)NCc1cccc(Cl)c1)CCC2 (stereo unspecified)	39.8µM*
CC(C)c1ccccc1NC(=O)CCn1cnc2c1c(=O)n(C)c(=O)n2C	i
O=C(Cc1cccs1)NCCc1ccc(Cl)cc1	i
CC(C)CC(=O)N[C@H](C)c1c(-c2ccc(Cl)cc2)noc1C(=O)O	i
SMILES	KDM5B inh
Cn1c(=O)n(C)c2cc(N3CCOCC3)c(NC(=O)c3c(F)cccc3F)cc21	i
CCOc1ccc(C(=O)NC2CCCN(c3cc(-c4ccccc4)[nH]n3)C2)cc1OCC (stereo unspecified)	i
COCCN1CCN(C[C@@H]2C=C(C)[C@H](Cc3nnc(-c4cccnc4)o3)C[C@H]2C(C)C)CC1	i
O=C(c1nc(-c2ccc(Cl)cc2)c2ccccn12)N1CCOCC1	39.8µM*
COc1ccccc1OCCNC(=O)C1CCCN(C(=O)c2ccccc2)CCC(=O)NCC1 (stereo unspecified)	i
C#CCNC(=O)c1nc(-c2ccccc2OC)c2ccccn12	100µM*
CCCCN(CC)C(=O)c1nnn2cc(-c3ccc(Cl)cc3)[nH]c(=O)c12	i
COc1ccc2nc3n(c2c1)[C@@H](CNC(=O)c1ccc(F)cc1)COC3	35.5µM*
O=C(c1ccncc1)N1CC2CCC(C1)N2Cc1ccc(-c2cncnc2)cc1	i
CS(=O)(=O)N1C[C@@H]2OCC(=O)N(Cc3ccccc3)[C@@H]2C1	i
CCCCN(Cc1ccccc1)c1ccc(NS(=O)(=O)c2cccc(F)c2)cc1C(=O)O	i
COc1ccc(-c2onc(C)c2C(=O)N[C@@H](C)c2ccc(OC)cc2)cc1	i
NC1CCc2nn(CC(=O)N3CCc4ccccc43)c(=O)n2CC1 (stereo unspecified)	i
Cc1cccc(C(=O)N2CCCC(c3noc(-c4cc5c(=O)[nH]c(C)cn5n4)n3)C2)c1 (stereo unspecified)	i
O=C(Cc1cccc(F)c1)NCc1nnc2cc(-c3nc(C4CC4)no3)ccn12	28.2µM*
COc1ccc(Cc2n[nH]c(=S)n2CC(C)C)cc1	i
CC(=O)N1CCN(c2nc(-c3c(C)noc3C)cc3c2cc(-c2ccccc2)n3C)CC1	39.8µM*
CCn1ccc(C(=O)N2CCc3nc(NC)nc(C(=O)N4CCCC4)c3C2)n1	17.8µM*
CC(C)CCN1CCN(c2nc3c(c(=O)[nH]c(=O)n3C)n2Cc2ccc(Cl)cc2)CC1	i
COCCn1cnc2ccc(-c3ccc(F)c(Cl)c3)nc2c1=O	31.6µM*
N#CCCn1c(SCC(=O)Nc2ccc3c(c2)CCC3)nc2ccccc21	i
COc1ccc(OC)c(CN2CCc3nc(N4CCN(c5ccccc5F)CC4)ncc3C2)c1	i
O=C(c1cnccn1)N1C[C@@H]2OCC(=O)N(Cc3ccccc3)[C@@H]2C1	i
CS(=O)(=O)c1ccc2nc(NC(=O)CSCc3ccc(Cl)cc3)sc2c1	i
O=[S+]([O-])(c1cccnc1)c1nnn2c1nc(NCc1ccncc1)c1ccccc12	i
SMILES	KDM5B inh
NC(=O)c1cnn(-c2ccccc2)c1NCc1ccncc1	i
O=C(NCC1(COc2cnccn2)C[C@@H](O)[C@@H](O)C1)c1nc2ccccc2[nH]1 (stereo partly specified)	28.2µM*
C=C(C)CC(NC(C)=O)(C(=O)OCC)C(=O)OCC	i
c1coc(-c2ccnc3nc(C4CCC4)nn23)c1	28.2µM*
CC(=O)Nc1ccc(C2(C(=O)NCc3ccc(C)o3)CCC2)cc1	i
CN1CCN(CCCNC(=O)c2ccc(N3CC4CC(C3)[C@H]3CCCC(=O)N3C4)nc2)CC1 (stereo partly specified)	i
COCCOCC1(CNC(=O)c2nc3ccccc3[nH]2)C[C@@H](O)[C@@H](O)C1 (stereo partly specified)	31.6µM*
O=C(Nc1ccc(Cl)cc1)c1nc2c(o1)CCN(Cc1cc(F)ccc1F)CC2	31.6µM*
CNC(=O)c1ccn2nccc2c1	i
CCCCCCn1c(NCCO)nc2c1c(=O)n(C)c(=O)n2C	i
Cc1csc(NC(=O)c2ccc3c(c2)OCCN(CCC(F)(F)F)C3)n1	35.5µM*
COc1ccc(-c2noc(CN(C(=O)c3cc(OC)c(OC)c(OC)c3)C3CCCCC3)n2)cc1	i
Cc1cccc(-c2nc(CS(=O)CC(=O)NCCN(Cc3ccccc3)C(C)C)c(C)o2)c1 (stereo unspecified)	i
CC(C)C(NC/C=C/c1ccccc1)C(=O)O (stereo unspecified)	i
COC(=O)/C(C#N)=C\c1ccc(OCc2ccc(Cl)cc2)c(OC)c1	i
Cc1ccc(C(=O)N(Cc2ccncc2)C2CC2)s1	i
CCOc1cc(S(=O)(=O)NC2CC(C)(C)NC(C)(C)C2)c(OCC)cc1C	i
O=C(c1ccoc1)N1CCC[C@H](n2c(=O)n(Cc3ccccc3)c3cccnc32)C1	i
O=C(CCS(=O)(=O)c1cc2c3c(c1)CCN3C(=O)CC2)Nc1ccc(F)c(Cl)c1	i
O=C(O)c1ccc(CN2CCC[C@H]2c2nc(-c3ccc(OC4CCCCC4)nc3)no2)cc1	i
COc1ccc(CN2Cc3[nH]nc(-c4ccc(C(=O)N5CCOCC5)cc4)c3CC2=O)cc1	i
O=C(O)CCNS(=O)(=O)c1ccc(Cl)c(C(F)(F)F)c1	i
CC1(Cc2ccc3c(c2)OCO3)CCCN(C(=O)c2cncc(Cl)c2)C1 (stereo unspecified)	i

High-throughput results deposited in PubChem BioAssay by National Center for Advancing Translational Sciences (NCATS).
